Measurements: publication PMC12820563, “FoxP3 forms a head-to-head dimer in vivo and stabilizes its multimerization on adjacent microsatellites”
Over roughly 16,000 sequences, “rpm ratio (pull-down/input)” has its median near 0.5; the highest 2% begin near 5.5. For the sample, the highest values were picked, then their nearest neighbours and some sequences at random.

Target: T1, MBP-FoxP3dN (Mus musculus, UniProt Q99JB6 188-423)
T1 sequence: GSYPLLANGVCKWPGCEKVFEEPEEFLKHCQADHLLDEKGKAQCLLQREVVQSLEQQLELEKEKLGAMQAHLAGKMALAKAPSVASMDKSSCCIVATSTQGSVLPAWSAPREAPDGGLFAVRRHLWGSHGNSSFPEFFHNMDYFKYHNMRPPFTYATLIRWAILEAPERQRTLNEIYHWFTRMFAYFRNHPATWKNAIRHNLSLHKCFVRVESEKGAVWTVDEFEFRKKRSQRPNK
Test: PD-seq (MBP pull-down with sequencing); 20 mM Tris-HCl pH 7.5, 100 mM NaCl, 1.5 mM MgCl2, 0.4 uM protein, 0.1 uM dsDNA library, 30 min, room temperature, amylose pull-down; high values mean tight binding
Settings: protein: recombinant; tags: His6-MBP; chain copies: 2; dsDNA, one strand shown
Outline: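 The N-terminus-lacking fragment of mouse FoxP3 or FoxP1 carried a His6-MBP tag and was expressed in E. coli. At 0.4 µM it was incubated with 0.1 µM Klenow-filled degenerate double-stranded DNA library for 30 min at room temperature in Tris pH 7.5 buffer with NaCl and MgCl2, and complexes were caught on amylose resin, washed three times, released with proteinase K, PCR-barcoded and Illumina-sequenced. Binding is reads-per-million enrichment of pull-down over input with replicates pooled.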

Sequence | binding signal
GATGATTGTTCTCCCAGCTGATGAATTATGGCATTCGAGTAAACAAATTTTCCTAATCTTTCTGTTCAAGCGCCATCTAC | 5.55 RPM ratio (pull-down/input)
GATGATTGTTCTCCCAGCTGATGAATTTCTGTATTCGAGTAAACAAATTTTCCTAATCTTTCTGTTCAAGCGCCATCTAC | 1.38 RPM ratio (pull-down/input)
GATGATTGTTCTCCCAGCTGATGAATTATGATGGTCGAGTAAACAAATTTTCCTAATCTTTCTGTTCAAGCGCCATCTAC | 1.33 RPM ratio (pull-down/input)
GATGATTGTTCTCCCAGCTGATGAATTACCCATGTCGAGTAAACAAATTTTCCTAATCTTTCTGTTCAAGCGCCATCTAC | 0.294 RPM ratio (pull-down/input)
GATGATTGTTCTCCCAGCTGATGAATTGGTGTGGTCGAGTAAACAAATTTTCCTAATCTTTCTGTTCAAGCGCCATCTAC | 1.32 RPM ratio (pull-down/input)
GATGATTGTTCTCCCAGCTGATGAATTCAATTTGTCGAGTAAACAAATTTTCCTAATCTTTCTGTTCAAGCGCCATCTAC | 2.23 RPM ratio (pull-down/input)
GATGATTGTTCTCCCAGCTGATGAATTGGAAGCATCGAGTAAACAAATTTTCCTAATCTTTCTGTTCAAGCGCCATCTAC | 0.654 RPM ratio (pull-down/input)
GATGATTGTTCTCCCAGCTGATGAATTAATTTGCTCGAGTAAACAAATTTTCCTAATCTTTCTGTTCAAGCGCCATCTAC | 3.03 RPM ratio (pull-down/input)
GATGATTGTTCTCCCAGCTGATGAATTATCGGTCTCGAGTAAACAAATTTTCCTAATCTTTCTGTTCAAGCGCCATCTAC | 0.382 RPM ratio (pull-down/input)
GATGATTGTTCTCCCAGCTGATGAATTGATAGATTCGAGTAAACAAATTTTCCTAATCTTTCTGTTCAAGCGCCATCTAC | 0.495 RPM ratio (pull-down/input)
GATGATTGTTCTCCCAGCTGATGAATTCACTTGTTCGAGTAAACAAATTTTCCTAATCTTTCTGTTCAAGCGCCATCTAC | 1.02 RPM ratio (pull-down/input)
GATGATTGTTCTCCCAGCTGATGAATTTATACCTTCGAGTAAACAAATTTTCCTAATCTTTCTGTTCAAGCGCCATCTAC | 0.85 RPM ratio (pull-down/input)
GATGATTGTTCTCCCAGCTGATGAATTTCTTTATTCGAGTAAACAAATTTTCCTAATCTTTCTGTTCAAGCGCCATCTAC | 1.53 RPM ratio (pull-down/input)
GATGATTGTTCTCCCAGCTGATGAATTTAGCAGCTCGAGTAAACAAATTTTCCTAATCTTTCTGTTCAAGCGCCATCTAC | 1.72 RPM ratio (pull-down/input)
GATGATTGTTCTCCCAGCTGATGAATTGTGCACCTCGAGTAAACAAATTTTCCTAATCTTTCTGTTCAAGCGCCATCTAC | 2.92 RPM ratio (pull-down/input)
GATGATTGTTCTCCCAGCTGATGAATTTTTTACATCGAGTAAACAAATTTTCCTAATCTTTCTGTTCAAGCGCCATCTAC | 0.25 RPM ratio (pull-down/input)
GATGATTGTTCTCCCAGCTGATGAATTTCATAACTCGAGTAAACAAATTTTCCTAATCTTTCTGTTCAAGCGCCATCTAC | 0.332 RPM ratio (pull-down/input)

Sequence | binding signal
GATGATTGTTCTCCCAGCTGATGAATTCGCATGATCGAGTAAACAAATTTTCCTAATCTTTCTGTTCAAGCGCCATCTAC | 0.877 RPM ratio (pull-down/input)
GATGATTGTTCTCCCAGCTGATGAATTTTGTGTCTCGAGTAAACAAATTTTCCTAATCTTTCTGTTCAAGCGCCATCTAC | 4.27 RPM ratio (pull-down/input)
GATGATTGTTCTCCCAGCTGATGAATTCTTTGGCTCGAGTAAACAAATTTTCCTAATCTTTCTGTTCAAGCGCCATCTAC | 0.217 RPM ratio (pull-down/input)
GATGATTGTTCTCCCAGCTGATGAATTCTTGGGATCGAGTAAACAAATTTTCCTAATCTTTCTGTTCAAGCGCCATCTAC | 0.227 RPM ratio (pull-down/input)
GATGATTGTTCTCCCAGCTGATGAATTTCAACGATCGAGTAAACAAATTTTCCTAATCTTTCTGTTCAAGCGCCATCTAC | 0.284 RPM ratio (pull-down/input)
GATGATTGTTCTCCCAGCTGATGAATTGGTCCACTCGAGTAAACAAATTTTCCTAATCTTTCTGTTCAAGCGCCATCTAC | 0.387 RPM ratio (pull-down/input)
GATGATTGTTCTCCCAGCTGATGAATTAACGGATTCGAGTAAACAAATTTTCCTAATCTTTCTGTTCAAGCGCCATCTAC | 0.29 RPM ratio (pull-down/input)
GATGATTGTTCTCCCAGCTGATGAATTTGCTTGCTCGAGTAAACAAATTTTCCTAATCTTTCTGTTCAAGCGCCATCTAC | 6.22 RPM ratio (pull-down/input)
GATGATTGTTCTCCCAGCTGATGAATTGGGTCATTCGAGTAAACAAATTTTCCTAATCTTTCTGTTCAAGCGCCATCTAC | 0.64 RPM ratio (pull-down/input)
GATGATTGTTCTCCCAGCTGATGAATTAAGGGAGTCGAGTAAACAAATTTTCCTAATCTTTCTGTTCAAGCGCCATCTAC | 0.249 RPM ratio (pull-down/input)
GATGATTGTTCTCCCAGCTGATGAATTATATGCGTCGAGTAAACAAATTTTCCTAATCTTTCTGTTCAAGCGCCATCTAC | 1.07 RPM ratio (pull-down/input)
GATGATTGTTCTCCCAGCTGATGAATTCTTTTATTCGAGTAAACAAATTTTCCTAATCTTTCTGTTCAAGCGCCATCTAC | 0.35 RPM ratio (pull-down/input)
GATGATTGTTCTCCCAGCTGATGAATTTGTTTGGTCGAGTAAACAAATTTTCCTAATCTTTCTGTTCAAGCGCCATCTAC | 7.49 RPM ratio (pull-down/input)
GATGATTGTTCTCCCAGCTGATGAATTTTGCGTCTCGAGTAAACAAATTTTCCTAATCTTTCTGTTCAAGCGCCATCTAC | 5.4 RPM ratio (pull-down/input)
GATGATTGTTCTCCCAGCTGATGAATTACGATCATCGAGTAAACAAATTTTCCTAATCTTTCTGTTCAAGCGCCATCTAC | 0.571 RPM ratio (pull-down/input)
GATGATTGTTCTCCCAGCTGATGAATTTGTTATGTCGAGTAAACAAATTTTCCTAATCTTTCTGTTCAAGCGCCATCTAC | 6.84 RPM ratio (pull-down/input)
